Reference: PubChem BioAssay (Tox21)
Records with an inconclusive call do not appear. Calls of active or inactive are those of the source. Unless noted, calls come from the whole dose curve; as a rule, active = well fitted curve in the direction sought with a large enough effect in the repeat runs; inconclusive = weak or mixed curves; inactive = no such curve, though single readings can be large; an effect the other way counts as inactive or inconclusive.

Columns and labels:
[1] = qHTS assay to identify small molecule antagonists of the androgen receptor (AR) signaling pathway using the MDA cell line in the presence of 0.5 nM R1881 - cell viability counter screen (AID 1259242); note: nearly all actives have a fitted effect of over 45% in size
Method in brief: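 Viability of MDA-kb2 cells was multiplexed with the luciferase AR readout; after 16 hr with compounds and R1881 at 0.5 nM final, CellTiter-Fluor fluorescence was recorded.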

[2] = target: Estrogen receptor (Homo sapiens) (UniProt P03372); assay: qHTS assay to identify small molecule antagonists of the estrogen receptor alpha (ER-alpha) signaling pathway using the BG1 cell line in the presence of 0.1 nM 17-beta-estradiol (AID 1259244); note: nearly all actives have a fitted effect of over 50% in size
Chain of Estrogen receptor (Homo sapiens) (P03372 whole entry, looked up): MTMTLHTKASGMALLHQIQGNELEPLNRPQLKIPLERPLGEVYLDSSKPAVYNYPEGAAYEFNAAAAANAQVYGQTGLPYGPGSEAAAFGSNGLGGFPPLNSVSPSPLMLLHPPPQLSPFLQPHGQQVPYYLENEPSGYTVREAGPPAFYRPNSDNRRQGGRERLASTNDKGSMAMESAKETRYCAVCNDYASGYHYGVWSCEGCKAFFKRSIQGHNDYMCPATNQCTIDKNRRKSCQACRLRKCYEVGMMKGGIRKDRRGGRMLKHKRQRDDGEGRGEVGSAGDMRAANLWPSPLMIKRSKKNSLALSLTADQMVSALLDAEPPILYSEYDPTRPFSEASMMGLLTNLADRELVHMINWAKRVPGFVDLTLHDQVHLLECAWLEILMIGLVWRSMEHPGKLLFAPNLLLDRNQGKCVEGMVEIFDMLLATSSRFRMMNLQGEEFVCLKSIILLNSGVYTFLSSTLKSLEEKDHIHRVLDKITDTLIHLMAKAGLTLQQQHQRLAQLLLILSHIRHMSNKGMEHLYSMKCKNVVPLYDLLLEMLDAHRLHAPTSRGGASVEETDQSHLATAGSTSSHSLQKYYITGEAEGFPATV
Method in brief: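 Estradiol at 0.1 nM (final) stimulates the endogenous ER-alpha of VM7Luc4E2 cells carrying an ERE-driven luciferase; compounds are co-incubated 22 h at 37C and luciferase output quantified by luminescence.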

[3] = qHTS assay to identify small molecule phospholipidosis (PLD) inducers (AID 1259344; active = well fitted curve in the direction sought with a large enough effect; an effect the other way counts as inactive or inconclusive)
Method in brief: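 Phospholipidosis is scored by imaging LipidTOX-stained pits in HepG2 cells exposed to compound for 24 h at 37 C; pit counts and integrated intensities per well and per cell serve as outputs.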

[4] = qHTS assay to identify small molecule HDAC inhibitors - cell viability counter screen (AID 1259365); note: series mostly up to about 92 µM; nearly all actives have a fitted effect of over 50% in size
Method in brief: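 Wild-type HCT-116 cells were seeded at 1,500 per well, incubated overnight at 37 C, then exposed to compounds in DMSO for 2hr. Viability was read by CellTiter-Glo luminescence after 30min at room temperature.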

[5] = qHTS assay to identify small molecule agonists of the sonic hedgehog signaling (Shh) pathway - cell viability counter screen (AID 1259366); note: nearly all actives have a fitted effect of over 50% in size
Method in brief: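 NIH/3T3-derived 3T3 Gli1-Luc cells (stable Gli1-responsive firefly luciferase reporter) were seeded, rested 4 hr at 37 C/5% CO2, then exposed to compounds in DMSO for 24 hr; viability was read by CellTiter-Fluor fluorescence in the same wells.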

[6] = qHTS assay to identify small molecule antagonists of the sonic hedgehog signaling (Shh) pathway - cell viability counter screen (AID 1259367); note: nearly all actives have a fitted effect of over 55% in size
Method in brief: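 Cells: 3T3 Gli1-Luc, 2,000/well, 4 hr pre-incubation. Compounds in DMSO, then conditioned medium. Incubation 24 hr, 37C, 5% CO2. CellTiter-Fluor at 23 hr, 1 hr, fluorescence.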

[7] = qHTS assay to identify small molecule agonists of the sonic hedgehog signaling (Shh) pathway (AID 1259368; calls by dose curve; note: series mostly up to about 92 µM; nearly all actives have a fitted effect of over 15% in size)
Method in brief: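 A Gli1 transcriptional response element controlled firefly luciferase in 3T3Gli1-Luc cells. Compounds and a positive control were added 4 hr after plating, and cells were incubated a further 24 hr at 37 C before luminescence detection.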

[8] = qHTS assay to identify small molecule antagonists of the sonic hedgehog signaling (Shh) pathway (AID 1259369; calls by dose curve; note: nearly all actives have a fitted effect of over 45% in size)
Method in brief: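 For antagonist detection, the reporter line received test compounds together with conditioned medium, incubated 24hr at 37 C, 5% CO2, then luminescence was recorded following 30min room-temperature luciferase reagent incubation.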

[9] = qHTS assay to identify small molecule agonists of the androgen receptor (AR) signaling pathway in the presence of an antagonist - cell viability counter screen (AID 1259379);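 note: MDA-kb2 human breast cancer cells carrying an MMTV luciferase reporter; series mostly up to about 92 µM; nearly all actives have a fitted effect of over 25% in size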
Method in brief: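 Seed MDA-kb2 at 3,000 cells/well; incubate 5 hr, 37C, 0% CO2. Add nilutamide to 3.0uM final, then pin compounds at 15 concentrations. Incubate 16 hr. Add CellTiter-Fluor at 15 hr, read fluorescence after 1 hr.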

[10] = qHTS assay to identify small molecule agonists of the estrogen receptor beta (ER-beta) signaling pathway - cell viability counter screen (AID 1259380); note: nearly all actives have a fitted effect of over 30% in size
Method in brief: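 CellTiter-Glo read, 30 min RT, same wells as bla assay; cells ER-beta-UAS-bla HEK293T; 16 hr compound, 37C; medium 2% charcoal-stripped FBS.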

[11] = qHTS assay to identify small molecule antagonists of the estrogen receptor beta (ER-beta) signaling pathway - cell viability counter screen (AID 1259382); note: series mostly up to about 92 µM; nearly all actives have a fitted effect of over 55% in size
Method in brief: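 In this multiplexed counter screen, cells were seeded at 2,000 per well in medium with 2% charcoal-stripped FBS and incubated 6 hr before compound and 1nM final E2 were added. Sixteen hours later, ATP-based luminescence reported viability.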

[12] = target: Estrogen receptor (Homo sapiens) (UniProt P03372); assay: qHTS assay to identify small molecule agonists of the estrogen receptor alpha (ER-alpha) signaling pathway in the presence of an antagonist (AID 1259383; calls by dose curve; note: top concentration of the series differs between compounds; nearly all actives have a fitted effect of over 15% in size)
Method in brief: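 Stably transfected VM7Luc4E2 reporter cells, kept 5 days in charcoal-stripped serum, received ICI-182,780 at 10.0nM final before compound addition. Following 22hr incubation at 37C and 5% CO2, luciferase signal was read by luminescence.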

[13] = qHTS assay to identify small molecule agonists or antagonists of the thyroid stimulating hormone receptor (TSHR) signaling pathway - wild type cell line counter screen (AID 1259384; calls by dose curve)
Method in brief: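 Counter screen in untransfected Hek293: compounds (15-point titration, triplicate) plus phosphodiesterase inhibitor Ro20-1724 added after 18 h plating; 30 min RT. Intracellular cAMP via competitive d2/cryptate immunoassay, 1 h incubation.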

[14] = target: Thyrotropin receptor (Homo sapiens) (UniProt P16473); assay: qHTS assay to identify small molecule antagonists of the thyroid stimulating hormone receptor (TSHR) signaling pathway (AID 1259385; calls by dose curve; note: nearly all actives have a fitted effect of over 20% in size)
Chain of Thyrotropin receptor (Homo sapiens) (P16473 whole entry, looked up): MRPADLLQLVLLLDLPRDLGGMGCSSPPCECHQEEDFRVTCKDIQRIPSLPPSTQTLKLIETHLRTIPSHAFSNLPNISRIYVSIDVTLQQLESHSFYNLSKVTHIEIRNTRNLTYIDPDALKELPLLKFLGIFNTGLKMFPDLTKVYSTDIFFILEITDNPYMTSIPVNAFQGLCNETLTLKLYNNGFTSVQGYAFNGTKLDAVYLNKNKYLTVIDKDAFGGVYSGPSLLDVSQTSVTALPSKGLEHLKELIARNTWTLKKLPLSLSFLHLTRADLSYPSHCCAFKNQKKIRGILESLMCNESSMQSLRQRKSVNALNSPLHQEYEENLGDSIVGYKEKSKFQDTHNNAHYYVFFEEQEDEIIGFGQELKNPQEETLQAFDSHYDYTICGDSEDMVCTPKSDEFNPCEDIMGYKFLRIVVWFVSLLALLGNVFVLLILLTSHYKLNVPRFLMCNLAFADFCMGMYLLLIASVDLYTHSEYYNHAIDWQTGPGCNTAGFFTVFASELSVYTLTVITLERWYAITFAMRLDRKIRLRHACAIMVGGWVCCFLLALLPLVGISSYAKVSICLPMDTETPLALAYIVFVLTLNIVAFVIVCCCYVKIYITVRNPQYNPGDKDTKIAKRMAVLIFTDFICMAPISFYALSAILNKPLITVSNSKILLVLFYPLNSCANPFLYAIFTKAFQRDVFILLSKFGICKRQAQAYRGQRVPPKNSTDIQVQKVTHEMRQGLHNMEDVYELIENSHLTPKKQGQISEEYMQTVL
Method in brief: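 Antagonist mode: compound-treated TSHR-expressing HEK293 cells were stimulated with 1.5 ng/mL TSH (final) in presence of Ro20-1724 for 30 min at RT. HTRF cAMP detection after 1 h; each compound tested at 15 concentrations, triplicate.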

[15] = qHTS assay to identify small molecule agonists of the estrogen receptor alpha (ER-alpha) signaling pathway in the presence of an antagonist - cell viability counter screen (AID 1259386);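 note: series mostly up to about 92 µM; cells exposed to compounds for 22 h at 37 °C before the viability read; nearly all actives have a fitted effect of over 30% in size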
Method in brief: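 Viability counter screen using VM7Luc4E2 (full-length ER-alpha, four ERE-luciferase). The cells were treated with compounds alongside ICI-182,780 10.0nM for 22hr, and live-cell protease fluorescence was quantified with CellTiter-Fluor.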

[16] = qHTS assay to identify small molecule HDAC inhibitors (AID 1259364);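 note: wild-type HCT-116 cells with endogenous class I/II HDAC activity; top concentration of the series differs between compounds; nearly all actives have a fitted effect of over 45% in size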
Method in brief: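 Read-out: luminescence of HDAC-Glo I/II reagent, 30 min RT, reflecting class I/II deacetylase activity in whole HCT-116 cells pre-exposed 2 h to DMSO-dissolved compounds.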

[17] = target: Estrogen receptor beta (Homo sapiens) (UniProt Q92731); assay: qHTS assay to identify small molecule agonists of the estrogen receptor beta (ER-beta) signaling pathway (AID 1259377; active = well fitted activation curve with a large enough effect in the signal ratio in the repeat runs, not every such curve was filed as active; the % refers to the signal ratio)
Chain of Estrogen receptor beta (Homo sapiens) (Q92731 whole entry, looked up): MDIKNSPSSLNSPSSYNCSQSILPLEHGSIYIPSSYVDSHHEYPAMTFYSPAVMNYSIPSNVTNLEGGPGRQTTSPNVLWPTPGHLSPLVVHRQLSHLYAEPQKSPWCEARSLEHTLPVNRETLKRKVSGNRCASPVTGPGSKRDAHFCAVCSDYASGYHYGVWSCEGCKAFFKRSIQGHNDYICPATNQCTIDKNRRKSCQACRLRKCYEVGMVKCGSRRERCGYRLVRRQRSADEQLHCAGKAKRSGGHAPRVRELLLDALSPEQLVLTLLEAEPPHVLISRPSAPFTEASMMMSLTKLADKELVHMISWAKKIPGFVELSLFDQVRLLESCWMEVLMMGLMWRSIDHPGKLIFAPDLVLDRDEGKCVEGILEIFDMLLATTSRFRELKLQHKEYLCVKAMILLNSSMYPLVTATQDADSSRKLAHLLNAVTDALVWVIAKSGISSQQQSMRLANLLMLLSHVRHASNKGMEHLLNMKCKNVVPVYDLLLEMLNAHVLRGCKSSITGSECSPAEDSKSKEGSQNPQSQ
Method in brief: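 ER-beta-UAS-bla HEK293T (GripTite) cells carrying a UAS-driven beta-lactamase reporter, in medium with 2% charcoal-stripped FBS, were exposed to compounds for 16 hr at 37C; LiveBLAzer B/G FRET substrate was then added and fluorescence read after 2 hours at room temperature.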

[18] = target: Estrogen receptor beta (Homo sapiens) (UniProt Q92731); assay: qHTS assay to identify small molecule antagonists of the estrogen receptor beta (ER-beta) signaling pathway (AID 1259378; active = well fitted inhibition curve with a large enough effect in the signal ratio in the repeat runs, not every such curve was filed as active; the % refers to the signal ratio)
Method in brief: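 Antagonist mode: compounds added to beta-lactamase reporter HEK293T ER-beta-UAS cells stimulated with E2 (1nM final), 16 hr at 37C. LiveBLAzer B/G FRET substrate, 2 hours room temperature, fluorescence read-out.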
% is set by controls: 0 for no effect and ±100 for the full control effect.

N[C@@H](C(=O)N[C@@H]1C(=O)N2C(C(=O)O)=C(Cl)CS[C@H]12)c1ccccc1
inactive: viability change, negative = cytotoxic [1] 4.33% [at 8.39 µM] | activity change, negative = inhibition [2] 7.81% [at 8.39 µM] | Potency [3] | activity change, negative = cytotoxicity [4] -0.59% [at 8.39 µM] | viability change, negative = cytotoxic [5] 1.34% [at 8.39 µM] | viability change, negative = cytotoxic [6] 3.69% [at 8.39 µM] | activity change [7] -0.56% [at 8.39 µM] | activity change, negative = inhibition [8] -3.06% [at 8.39 µM] | activity change, negative = cytotoxicity [9] -6.11% [at 8.39 µM] | activity change, negative = cytotoxicity [10] 2.28% [at 8.39 µM] | activity change, negative = cytotoxicity [11] 5.71% [at 8.39 µM] | activation [12] 0.817% [at 8.39 µM] | cAMP activity change [13] -1.5% [at 8.39 µM] | activity change, negative = inhibition [14] 1.57% [at 8.39 µM] | activity change, negative = cytotoxicity [15] -0.6% [at 8.39 µM]

CCCN1CCCC[C@H]1C(=O)Nc1c(C)cccc1C
inactive: Potency [3] | Potency [16] | outcome [4] | Potency [5] | Potency [6] | outcome [7] | Potency [8] | Potency [9] | Potency [10] | Potency [11] | Potency [14] | Potency [15]

c1cnc(N2CCN(Cc3ccc4c(c3)OCO4)CC2)nc1
inactive: outcome [2] | Potency [16] | outcome [4] | Potency [5] | Potency [6] | outcome [7] | Potency [8] | outcome [17] | outcome [18] | Potency [9] | Potency [10] | Potency [11] | Potency [12] | outcome [13] | Potency [14] | Potency [15]

COC(=O)c1ccc(C)cc1C1=NC(C)(C(C)C)C(=O)N1 (stereo not drawn)
inactive: Potency [1] | Potency [16] | outcome [4] | Potency [5] | Potency [6] | Potency [8] | outcome [17] | outcome [18] | Potency [9] | Potency [10] | Potency [11] | Potency [15]

N[C@H]1CN(c2c(F)cc3c(=O)c(C(=O)O)cn(C4C[C@H]4F)c3c2Cl)CC12CC2 (stereo partly drawn)
inactive: Potency [1] | outcome [2] | Potency [3] | Potency [16] | outcome [4] | Potency [5] | Potency [6] | Potency [8] | Potency [9] | Potency [10] | Potency [11] | Potency [12] | outcome [13] | Potency [14] | Potency [15]

Cc1cccn2c(=O)c(-c3nnn[nH]3)cnc12
inactive: viability change, negative = cytotoxic [1] 3.32% [at 19 µM] | activity change, negative = inhibition [2] 3.45% [at 19 µM] | activity change, negative = inhibition [16] -1.21% [at 19 µM] | activity change, negative = cytotoxicity [4] -4.27% [at 19 µM] | viability change, negative = cytotoxic [5] 4.51% [at 19 µM] | Potency [6] | activity change [7] 0.228% [at 18.9 µM] | outcome [17] | activity, negative = inhibition [18] 3.16% [at 19 µM] | activity change, negative = cytotoxicity [9] 1.69% [at 19 µM] | activity change, negative = cytotoxicity [11] -8.96% [at 19 µM] | activation [12] -1.22% [at 19 µM] | activity change, negative = inhibition [14] -4.29% [at 19 µM] | activity change, negative = cytotoxicity [15] 5.01% [at 19 µM]

CO[Si](CCCOCC1CO1)(OC)OC (stereo not drawn)
inactive: Potency [1] | outcome [2] | Potency [16] | outcome [4] | Potency [5] | Potency [6] | outcome [7] | Potency [8] | Potency [9] | Potency [10] | Potency [11] | Potency [12] | Potency [15]

CC(=O)OC/C=C(\C)CC/C=C(\C)CCC=C(C)C
inactive: Potency [1] | outcome [2] | Potency [16] | outcome [4] | Potency [5] | Potency [6] | Potency [8] | outcome [17] | outcome [18] | Potency [9] | Potency [10] | Potency [11] | Potency [12] | outcome [13] | Potency [14] | Potency [15]
